In the library only some 3% were active in any assay of this set; here they are far more common.
ALOX12 inh: Primary qHTS assay for inhibitors of human arachidonate 12S-lipoxygenase (ALOX12): Round 2; Polyunsaturated fatty acid lipoxygenase ALOX12 (Homo sapiens), P18054; purified 12hLO, xylenol orange hydroperoxide absorbance; Potency, µM (titrated, usually from 108 µM), hits mostly inhibitors; 580,000 compounds, 1.1% hits; active means well fitted inhibition curve with a large enough effect; inconclusive means small, poorly fitted or top-dose-only effect, or another doubt; inactive means no such curve, though single readings can be large or run the other way
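Purified human 12hLO at 150 nM in 25 mM Hepes, 0.01% Triton X-100, pH 7.0, preincubated 15 min at room temperature with compound. Reaction started with 40 uM arachidonic acid, 30 min at room temperature. Hydroperoxide measured by Fe-xylenol orange, 573/405 nm absorbance ratio.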
BCR signal inh: qHTS Assay to Find Inhibitors of Chronic Active B-Cell Receptor Signaling; ABC-DLBCL IkBa-CBG/CBR reporter, luminescence ratio, 4 h; Potency, µM (titrated, usually from 46.1 µM), most hits filed as inhibitors; 340,000 compounds, 0.05% hits; active means well fitted inhibition curve with a large enough effect in the signal ratio, with a control signal flat, not every such curve was filed as active; inconclusive means small, poorly fitted or top-dose-only effect, or effect the other way, or a change in a side signal; the % refers to the signal ratio
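TMD8 human ABC-DLBCL cells with doxycycline-inducible IκBα–green luciferase fusion and unfused red luciferase, in 0.5% FBS medium; compounds up to 46 uM, 4 h at 37C. Green/red luminescence ratio, filter-overlap corrected, fitted to concentration-response curves.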
hERG WT inh: qHTS for Inhibitors of KCHN2 3.1: Wildtype qHTS; AID 720551, 2013; activity change, % at 1.84 µM; U2OS, BacMam KCNH2, thallium flux FluxOr; stronger effect = lower value; 340,000 compounds, 0.37% hits;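 active means maximum activity change below -70%; inconclusive means maximum activity change between -70% and -50%; inactive means maximum activity change above -50%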
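U2OS cells were transduced with wild-type KCNH2 virus (2.03 x 10^8 / mL) for 4 h at room temperature, then cultured overnight at 37 C. Thallium flux was read with FluxOr dye. Rate constants were normalized to DMSO controls.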
LDHA block: qHTS assay for inhibitors of human lactate dehydrogenase. purified LDHA, NADH/diaphorase-resazurin fluorescence; stronger effect = lower value. activity change, % (values are at about 110 or 230 µM). 480,000 compounds, 0.15% hits. AID 1347041, 2019; in the data active means activity change below about -30%; inconclusive means mostly about -25% to -30%
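LDH5 2 nM; NADH 0.06 mM, pyruvate 0.2 mM; 200 mM Tris pH 7.4, EDTA, Tween-20; 5 min RT. Detection: diaphorase 0.133 mg/mL + resazurin 37 µM, fluorescence ex540/em590 at 0 and 20 min; normalized to enzyme-free and DMSO wells.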
KCNH2 3.1 block: qHTS for Inhibitors of KCHN2 3.1: Mutant qHTS; AID 720553, 2013; U2OS KCNH2 3.1, thallium flux FluxOr; stronger effect = lower value; activity change, % (tested at about 1.8 µM); 340,000 compounds, 0.95% hits;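 active means maximum activity change below -70%; inconclusive means maximum activity change from -70% to -50%; inactive means maximum activity change above -50%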;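 further: thallium influx rate constant from kinetic fluorescence after stimulation buffer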
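Thallium flux read-out: FluxOr dye with Red40 quencher in HBSS/HEPES, 45 min at RT. Rate constants from kinetic reads were normalized to positive and negative DMSO controls. Cells: U2OS virally expressing the 3.1 isoform.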
ClpP mod: qHTS Assay for Activators of ClpP. AID 651965, 2013. Potency, µM (highest dose often 57.5 µM). purified B. subtilis ClpP, FRET peptide cleavage, 20 min. 340,000 compounds, 1.9% hits. ATP-dependent Clp protease proteolytic subunit (Bacillus subtilis (strain 168)), P80244; active means well fitted falling curve with a large enough effect; inconclusive means small, poorly fitted or top-dose-only effect; inactive means no such curve, though single readings can be large or run the other way; further: the source files actives as falling curves though it sought activators and does not explain the sign; nearly all actives have a fitted effect of over 65% in size
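Buffer: 100 mM Tris/HCl pH8, 100 mM KCl, 0.05% low protease BSA, 2.5% glycerol, 0.01% Tween-20. ClpP 10 microg/mL final; 20 min RT; delta FRET normalized to ADEP and DMSO controls.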
A number is an active result; 0 = inactive; ? = inconclusive; - = not tested or not shown.

SMILES	ALOX12 inh	BCR signal inh	hERG WT inh	LDHA block	KCNH2 3.1 block	ClpP mod
Oc1ccc(-c2nc(-c3ccc(Cl)cc3)cs2)cc1	14µM	-	-	0	-	-
COc1ccc(/C=C/C(=O)Nc2ccc(OC)nc2)cc1	0	0	0	0	0	-
O=C(Nc1nc(-c2cccc3ccccc23)cs1)c1ccc2c(c1)S(=O)(=O)c1ccccc1C2=O	0	0	0	0	-106.1	-
Cn1c(N)c(C(=O)COC(=O)CNS(=O)(=O)c2ccc(Cl)c(Cl)c2)c(=O)n(C)c1=O	0	0	0	0	0	32µM
Cc1ccc(NC(=S)NC(=O)C2CCCCC2)c(Br)c1	32µM	?	0	0	0	-
CCOC(=O)c1c(NC(=S)Nc2cc([N+](=O)[O-])ccc2OC)sc2c1CCCCC2	-	0	-	-	-	-
CC1=C(C(=O)Nc2ccc(C)cc2C)C(c2cccc3ccccc23)NC(=S)N1 (stereo not given)	?	-	-	0	-	-
CCCn1ncc(CN2CCC(C(=O)Nc3cccc(-c4cccc(F)c4)c3)CC2)c1C	0	?	?	0	-85	0
COc1nccnc1NS(=O)(=O)c1ccc(NC(=S)NC(=O)c2cccc(F)c2)cc1	?	?	0	0	0	0
Brc1ccc(-c2nc(-c3ccc4c(c3)OCO4)no2)o1	?	-	-	0	-	-
CCOc1cccc(CN2CCCC(COc3ccccc3C(=O)NC(C)C)C2)c1 (stereo not given)	0	-	-	-	-	-
O=[N+]([O-])c1ccc(N2N=C(c3ccccc3)CC2c2ccccc2O)cc1 (stereo not given)	25µM	?	-	-	-	-
CCOc1ccc(NC(=O)c2ccc3c(c2)c(C)c(C)n3Cc2ccc(F)cc2)cc1	0	-	-	0	-	?
Cc1cc(NC(=O)CSc2nc(N)c(NC(=O)c3ccccc3F)c(=O)[nH]2)no1	0	0	0	0	-	16µM
CC(=O)Nc1ccc(NC(=O)c2cc(-c3ccco3)nc3ccccc23)cc1	11µM	-	-	0	-	-
COc1ccc(C(=O)Nc2ccc3sc(NC(=O)C(C)C)nc3c2)cc1OC	?	-	-	0	-	-
O=C(C1CC1)N1CCCC1c1nc(C2CCOCC2)no1 (stereo not given)	0	-	-	-	-	-
CCOC(=O)c1cc(-c2ccccc2C)nn1Cc1cc(CC)no1	7.9µM	?	0	0	0	0
CCN1CCc2c(OCC(=O)N3N=C(c4cccs4)CC3c3ccc(F)cc3)cccc2C1=O (stereo not given)	0	0	0	0	0	7.9µM
COC(=O)[C@@H]1Cc2ncn(C)c2CN1S(=O)(=O)c1ccc2ccccc2c1	0	-	-	-	-	-
CCOc1ccc2oc(=O)cc(-c3cc4cccc(OC)c4o3)c2c1	0	-	-	0	-	-
CN(Cc1ccccc1)Cc1c(O)ccc2ccccc12	0.794µM	0	0	0	0	0
Cc1cc(C)c(NC(=O)CSc2nnnn2-c2cccnc2)c(C)c1	0	0	0	0	0	-
CCN(CC(=O)Nc1ccccc1C(F)(F)F)C(=O)c1oc2c(Cl)cccc2c1C	0	0	0	0	0	35µM
Nc1nnnn1NCc1ccc(-c2ccc(F)c(Cl)c2)o1	?	-	-	0	-	-
COc1ccc(NC(=O)CN2C(=O)NC(c3ccccc3)(c3ccccc3)C2=O)cc1	0	0	0	0	0	-
O=C(NCc1ccco1)c1cc(-c2cccs2)nc2ccccc12	?	0	0	0	0	25µM
O=C(NCc1ccco1)Nc1ccccc1Cl	0	?	0	0	0	0
CCc1ccc(CN2CCC(n3nccc3NC(=O)c3ccccc3C)CC2)cc1	0	0	0	0	-101.0	0
Cc1ccc(S(=O)(=O)CCC(=O)OCC(=O)N(Cc2ccccc2)C(C)C)cc1	0	0	0	0	0	16µM

Bioassay records: PubChem BioAssay, National Center for Advancing Translational Sciences (NCATS)
